The whole screen tested about 52,000 compounds, of which about 4,300 (8.3%) were called active. The full list was thinned out, with actives kept by preference. Values without a mark were called inactive. Cut-off read from the data, not from the text of the source: active = survival mostly below about 52% (no sharp cut-off); inactive = mostly above about 56%.

The assay relates to DeltatarO mutant. Nature of the assay: S. aureus survival, RN4220 and DeltatarO strains – OD600, teichoic acid synthesis inhibitors, primary screen (AID 463173). The conditions noted are these: S. aureus RN4220 wild type/DeltatarO growth, OD600, 18 h, stronger effect = lower value, screened at 18.75 µg/mL (by protocol).
On to `O=C(Nc1noc2ccccc12)c1c(F)cccc1F`, for which the survival is 87%.

Turning to `CCCCN(CCCC)c1ncnc2c1cnn2-c1cccc(C)c1`, the survival is 74%.

Turning to `CCOc1ccc(CNC(=O)CCCn2c(=O)c3cccn3c3cccnc32)cc1`, the survival is 120%.

`COc1ccc2c(c1)c1c(c(=O)n(-c3ccccc3C)c(=O)n1Cc1cccc(C(F)(F)F)c1)n2C`: the survival was 94%.

For the compound `CC(C)C12CN3CC(C(C)C)(CN(C1)C3c1ccc(OCc3ccccc3)cc1)C2=O` (stereo not drawn), the survival is 85%.

For `CCCN(C(=O)c1cc2c(=O)n(CC)c3ccccc3c2s1)c1ccccc1F`, the survival is 64%.

Regarding `Cc1ccc(CSCCNC(=O)C2CCN(S(=O)(=O)Cc3ccccc3)CC2)cc1`, the survival is 99%.

Turning to `CCCn1c(CN2CCN(c3ccc(OC)cc3)CC2)nc2c1c(=O)[nH]c(=O)n2C`, the survival was 91%.

Turning to `CCOc1ccc(CNS(=O)(=O)c2ccc3[nH]c(=O)ccc3c2)cc1`, the survival was 85%.

Turning to `CCC(=O)N1c2nc(C(C)C)nn2C2(CCCCC2)[C@@H]2CCCC[C@@H]21`, the survival is 81%.

Regarding `Cc1cc(C)cc(N(C)S(=O)(=O)c2nnc(NC(=O)COc3ccc(C)c(C)c3)s2)c1`, the survival was 30% (active).

In the case of `O=C(CSc1nc2c(c(=O)[nH]1)CCC2)Nc1ccccc1C(F)(F)F`, the survival is 72%.

Consider `CCOC(=O)c1cnc2cc(-c3ccc(OCC)cc3)nn2c1-c1ccccc1`, for which the survival is 68%.

`CCOc1ccccc1-c1nnc(SCc2ccc(Cl)cc2)o1`: the survival is -1% (active).

In the case of `CNC(=O)CSc1nnc(NC(=O)Nc2ccccc2)s1`, the survival was 94%.

Regarding `CCOc1ccc(S(=O)(=O)N2CCN(c3cc(Cl)ccc3Cl)CC2)c2ccccc12`, the survival was 64%.

In the case of `COc1ccc(-c2csc(-c3c(N)c(C(=O)c4ccccc4)n4ccccc34)n2)cc1OC`, the survival was 43% (active).

Regarding `COc1ccccc1CNC(=O)CCC1N=C2c3ccccc3N=C(SCC(=O)NCCc3ccccc3)N2C1=O` (stereo not drawn), the survival is 131%.

Take `Cn1nccc1C(=O)NCc1ccc2c(c1)CCN2C(=O)c1ccccc1`: the survival is 90%.

As to `Cn1nnc2c(N3CCN(c4ccc(F)cc4)CC3)ncnc21`, the survival is 99%.

On to `Cc1cc(NC(=O)c2cccn2-c2nnc(N3CCCCC3)s2)ccc1Br`, for which the survival is 117%.

Regarding `CCC1CN(S(=O)(=O)c2cc(-c3cc(C)no3)ccc2C)c2cc(Cl)ccc2O1` (stereo not drawn), the survival is 75%.

Take `O=C(Nc1cc(-c2nc3ccccc3o2)ccc1Cl)c1cccc2c(Cl)cccc12`: the survival was 56%.

Take `COc1ccc(-c2cn3c(n2)sc2cc(C(=O)NCc4ccccc4)ccc23)cc1`: the survival was 63%.

On to `COc1ccc(-c2[nH]c3c(c2-c2c(-n4cccc4)n(C)c(=O)[nH]c2=O)c(=O)[nH]c(=O)n3C)cc1F`, for which the survival is 63%.

On to `O=C(Cc1ccccc1)Nc1sc2c(c1C(=O)Nc1ccccc1)CCCCC2`, for which the survival is 50%.

Turning to `CCc1ccccc1NC(=O)Cn1nc(-c2cc(C)ccc2C)c2c(c1=O)CCCC2`, the survival is 41% (active).

Regarding `CCN(CC)S(=O)(=O)c1ccc2c(c1)c(=O)c(C(=O)NCCc1ccccc1)cn2C`, the survival is 85%.

Turning to `Cc1ccc(NC(=O)Nc2cccs2)c(C)c1`, the survival was 91%.

Regarding `O=C(O)CCn1c(=O)c2cccn2c2cccnc21`, the survival is 98%.

For the compound `CCC(C)[C@@H](C(=O)Nc1ccc(C)cc1)N1Cc2ccccc2C1=O` (stereo partly drawn), the survival was 74%.

Turning to `OCCn1nnnc1-c1ccccc1`, the survival is 85%.

Turning to `CCNc1sc(S(C)(=O)=O)nc1S(=O)(=O)c1ccc(C)cc1`, the survival is 125%.

With `CCOc1ccc(OCC)c(Nc2cc(C)nc3nc(-c4ccco4)nn23)c1`, the survival was 17% (active).

Take `O=C(CSc1oc(-c2ccco2)nc1S(=O)(=O)c1ccc(Cl)cc1)c1ccccc1`: the survival is 125%.

Consider `CC(C)NC(=O)CCC(=O)N1Cc2ccccc2Oc2ncccc21`, for which the survival is 0% (active).

Consider `Cn1nnnc1SCCCNCc1ccc(-c2ccc(F)c(Cl)c2)o1`, for which the survival is 82%.

For the compound `CCOC(=O)c1cnc2c(ccc3ccccc32)c1Nc1ccc(OC)c(OC)c1`, the survival was 7% (active).

Regarding `CC(C)(C)C1CCc2oc3ccc(NS(=O)(=O)c4ccc(C(=O)O)cc4)cc3c2C1` (stereo not drawn), the survival was 16% (active).

As for `CCOc1ccc(-c2cc(C(=O)NCc3ccc(OCC)c(OC)c3)[nH]n2)cc1`, the survival is 85%.

As for `Cc1ccc(C)c(N2CCN(C3(c4ccccc4)C(=O)c4ccccc4C3=O)CC2)c1`, the survival is 98%.

On to `CN(C)c1ccc(NC(=O)CN2CCN(CC(=O)Nc3ccc(Br)cc3)CC2)cc1`, for which the survival was 80%.

As for `COc1cccc(CNC(=O)CN(c2ccc(C(C)C)cc2)S(=O)(=O)c2c(C)n[nH]c2C)c1`, the survival was 56%.

For the compound `CCc1nc2ccc(C(=O)N3CCN(c4cccc(OC)c4)CC3)cc2nc1CC`, the survival is 83%.

Regarding `CNC(=O)c1cc(Nc2nnc(-c3ccc(O)cc3)c3ccccc23)ccc1OC`, the survival is 170%.

On to `O=C(CSc1nc2cc(C(=O)NC3CCCC3)ccc2c(=O)n1CC1CCCO1)c1ccc(F)cc1` (stereo not drawn), for which the survival was 96%.

In the case of `COc1ccccc1CNc1ncnc2c1c(-c1ccccc1)cn2-c1cccc(C)c1`, the survival was 80%.

In the case of `O=C(NC1CCCCC1)c1ccc2c(c1)sc1nc(-c3ccc(F)cc3)cn12`, the survival was 62%.

Regarding `O=C(CSc1ncc2c(n1)-c1ccc(Cl)cc1N(Cc1ccccc1)S2(=O)=O)Nc1ccc(F)c(F)c1`, the survival is 131%.

Turning to `COc1ccc2nc(N(Cc3cccnc3)C(=O)c3ccc4c(c3)OCCO4)sc2c1`, the survival is 65%.

On to `CCCCn1cnc2cc(NCc3ccc(OCC)cc3)ccc21`, for which the survival is 11% (active).

`Cc1ccc(NC(=O)CN2C(=O)CCc3cc(S(=O)(=O)N4CCOCC4)ccc32)cc1N(C)C`: the survival was 93%.

With `COc1cc(/C=C(\C#N)c2nc3ccccc3[nH]2)ccc1OCc1ccccc1F`, the survival is 50%.

Regarding `CCN(C(=O)c1cc2c(s1)-c1c(C)cccc1OC2)c1ccccc1F`, the survival is 97%.

Turning to `CC(=O)Nc1nonc1-c1nnc(SCC(=O)Nc2cc(C)cc(C)c2)n1C`, the survival is 52%.

As for `c1ccc(C(c2cccs2)c2c[nH]c3ccccc23)cc1` (stereo not drawn), the survival is -1% (active).

In the case of `Cc1ccc(CNC(=O)NC2COc3ccccc3C2)cc1` (stereo not drawn), the survival is 107%.

Regarding `COc1cccc(/C=C/c2nc(C#N)c(NCCc3ccc(OC)c(OC)c3)o2)c1`, the survival is 41% (active).
